Experimental data taken from PubChem BioAssay AID1159580 (chemical genetic matrix, 2015).
The whole screen tested about 5,500 compounds, of which about 2,000 (36%) were called active. Not shown: some 18% with an inconclusive outcome. Rule as the data show it: active = normalized growth mostly below about 0.91 (no sharp cut-off); inconclusive = no clear call, values can overlap the other calls; inactive = mostly above about 0.92. The list shows a part of the results.

Test: chemical genetic growth profiling, strain panel (AID 1159580);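 also: tested at 20 µM; growth read once vehicle control cultures reached saturation at 30 °C; 1 = growth at the plate median or of vehicle wells; lower values mean less growth of the strain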
Details: growth OD

Measured: normalized growth

COc1cc(CNC(=O)CCCC/C=C/C(C)C)ccc1O
inactive: S. cerevisiae deletion strains, locus YJR043C, strain POL32, stronger effect = lower value 1 | S. cerevisiae deletion strains, locus YJR066W, strain TOR1, stronger effect = lower value 0.95 | S. cerevisiae deletion strains, locus YKL009W, strain mrt4, stronger effect = lower value 0.926 | S. cerevisiae deletion strains, locus YKL068W, stronger effect = lower value 1.01 | S. cerevisiae deletion strains, locus YKL085W, strain MDH1 (second series), stronger effect = lower value 1 | S. cerevisiae deletion strains, locus YKL085W, strain MDH1, stronger effect = lower value 1 | S. cerevisiae deletion strains, locus YKL160W, strain elf1, stronger effect = lower value 0.97 | S. cerevisiae deletion strains, locus YKL190W, strain CNB1, stronger effect = lower value 0.998 | S. cerevisiae deletion strains, locus YKR001C, strain vps1, stronger effect = lower value 0.997 | S. cerevisiae deletion strains, locus YKR026C, strain gcn3, stronger effect = lower value 0.97 | S. cerevisiae deletion strains, locus YKR091W, strain srl3, stronger effect = lower value 0.981 | S. cerevisiae deletion strains, locus YLL001W, strain dnm1, stronger effect = lower value 0.955 | S. cerevisiae deletion strains, locus YLL026W, stronger effect = lower value 0.987 | S. cerevisiae deletion strains, locus YLL041C, strain sdh2, stronger effect = lower value 0.987 | S. cerevisiae deletion strains, locus YLR027C, strain aat2, stronger effect = lower value 0.975 | S. cerevisiae deletion strains, locus YLR039C, strain RIC1, stronger effect = lower value 1.07 | S. cerevisiae deletion strains, locus YLR058C, strain SHM2, stronger effect = lower value 1.02 | S. cerevisiae deletion strains, locus YLR102C, strain apc9, stronger effect = lower value 0.986 | S. cerevisiae deletion strains, locus YLR113W, strain HOG1, stronger effect = lower value 1.02 | S. cerevisiae deletion strains, locus YLR221C, strain rsa3, stronger effect = lower value 0.978 | S. cerevisiae deletion strains, locus YLR258W, strain gsy2, stronger effect = lower value 0.986 | S. cerevisiae deletion strains, locus YLR262C, strain YPT6 (second series), stronger effect = lower value 0.966 | S. cerevisiae deletion strains, locus YLR262C, strain YPT6, stronger effect = lower value 1.11 | S. cerevisiae deletion strains, locus YLR268W, strain sec22, stronger effect = lower value 0.967 | S. cerevisiae deletion strains, locus YLR320W, strain mms22, stronger effect = lower value 0.995 | S. cerevisiae deletion strains, locus YLR330W, strain CHS5, stronger effect = lower value 1.02 | S. cerevisiae deletion strains, locus YLR342W, strain FKS1 (second series), stronger effect = lower value 1.02 | S. cerevisiae deletion strains, locus YLR342W, strain FKS1, stronger effect = lower value 0.978 | S. cerevisiae deletion strains, locus YLR357W, strain rsc2, stronger effect = lower value 1.03 | S. cerevisiae deletion strains, locus YLR370C, strain arc18, stronger effect = lower value 0.977 | S. cerevisiae deletion strains, locus YLR371W, strain rom2, stronger effect = lower value 1.01 | S. cerevisiae deletion strains, locus YLR384C, strain iki3, stronger effect = lower value 0.975 | S. cerevisiae deletion strains, locus YLR418C, strain cdc73, stronger effect = lower value 1 | S. cerevisiae deletion strains, locus YML016C, strain PPZ1, stronger effect = lower value 0.998 | S. cerevisiae deletion strains, locus YML032C, strain rad52, stronger effect = lower value 0.988 | S. cerevisiae deletion strains, locus YML120C, strain ndi1, stronger effect = lower value 0.984 | S. cerevisiae deletion strains, locus YML124C, strain tub3, stronger effect = lower value 0.986 | S. cerevisiae deletion strains, locus YMR058W, strain fet3, stronger effect = lower value 1 | S. cerevisiae deletion strains, locus YMR078C, strain ctf18, stronger effect = lower value 1 | S. cerevisiae deletion strains, locus YMR125W, strain sto1, stronger effect = lower value 1 | S. cerevisiae deletion strains, locus YMR129W, stronger effect = lower value 0.974 | S. cerevisiae deletion strains, locus YMR205C, strain PFK2, stronger effect = lower value 0.975 | S. cerevisiae deletion strains, locus YMR223W, strain ubp8, stronger effect = lower value 1 | S. cerevisiae deletion strains, locus YMR231W, strain pep5, stronger effect = lower value 1 | S. cerevisiae deletion strains, locus YMR307W, strain GAS1, stronger effect = lower value 1.04 | S. cerevisiae deletion strains, locus YNL067W, strain RPL9B, stronger effect = lower value 1 | S. cerevisiae deletion strains, locus YNL071W, strain lat1, stronger effect = lower value 0.979 | S. cerevisiae deletion strains, locus YNL183C, strain NPR1, stronger effect = lower value 0.96 | S. cerevisiae deletion strains, locus YNL209W, strain ssb2, stronger effect = lower value 1 | S. cerevisiae deletion strains, locus YNL233W, strain BNI4, stronger effect = lower value 0.995 | S. cerevisiae deletion strains, locus YNL248C, strain rpa49, stronger effect = lower value 0.926 | S. cerevisiae deletion strains, locus YNL250W, strain rad50, stronger effect = lower value 1.01 | S. cerevisiae deletion strains, locus YNL271C, strain bni1, stronger effect = lower value 0.984 | S. cerevisiae deletion strains, locus YNL298W, strain CLA4, stronger effect = lower value 0.992 | S. cerevisiae deletion strains, locus YNL307C, strain MCK1, stronger effect = lower value 0.988 | S. cerevisiae deletion strains, locus YNL322C, strain KRE1 (second series), stronger effect = lower value 0.98 | S. cerevisiae deletion strains, locus YNL322C, strain KRE1, stronger effect = lower value 1.01 | S. cerevisiae deletion strains, locus YNR049C, strain mso1, stronger effect = lower value 0.985 | S. cerevisiae deletion strains, locus YNR052C, strain pop2, stronger effect = lower value 0.985 | S. cerevisiae deletion strains, locus YOL012C, strain htz1 1.39 | S. cerevisiae deletion strains, locus YOL147C, strain pex11, stronger effect = lower value 0.973 | S. cerevisiae deletion strains, locus YOR001W, strain rrp6, stronger effect = lower value 0.956 | S. cerevisiae deletion strains, locus YOR061W, strain CKA2, stronger effect = lower value 1.02 | S. cerevisiae deletion strains, locus YOR069W, strain VPS5, stronger effect = lower value 1.01 | S. cerevisiae deletion strains, locus YOR070C, strain gyp1, stronger effect = lower value 0.99 | S. cerevisiae deletion strains, locus YOR080W, strain dia2, stronger effect = lower value 0.979 | S. cerevisiae deletion strains, locus YOR083W, strain WHI5, stronger effect = lower value 0.962 | S. cerevisiae deletion strains, locus YOR106W, strain vam3, stronger effect = lower value 0.967 | S. cerevisiae deletion strains, locus YOR136W, strain idh2, stronger effect = lower value 0.988 | S. cerevisiae deletion strains, locus YOR144C, strain elg1, stronger effect = lower value 0.996 | S. cerevisiae deletion strains, locus YOR184W, strain ser1, stronger effect = lower value 0.995 | S. cerevisiae deletion strains, locus YOR231W, strain MKK1, stronger effect = lower value 1.02 | S. cerevisiae deletion strains, locus YOR265W, strain rbl2, stronger effect = lower value 0.982 | S. cerevisiae deletion strains, locus YOR270C, strain vph1, stronger effect = lower value 1 | S. cerevisiae deletion strains, locus YOR290C, strain snf2, stronger effect = lower value 1 | S. cerevisiae deletion strains, locus YOR316C, strain cot1, stronger effect = lower value 0.987 | S. cerevisiae deletion strains, locus YPL051W, strain arl3, stronger effect = lower value 0.97 | S. cerevisiae deletion strains, locus YPL078C, strain atp4, stronger effect = lower value 0.974 | S. cerevisiae deletion strains, locus YPL106C, strain sse1, stronger effect = lower value 0.995 | S. cerevisiae deletion strains, locus YPL240C, strain hsp82, stronger effect = lower value 0.991 | S. cerevisiae deletion strains, locus YPL256C, strain CLN2, stronger effect = lower value 0.986 | S. cerevisiae deletion strains, locus YPR119W, strain clb2, stronger effect = lower value 0.994 | S. cerevisiae deletion strains, locus YPR141C, strain kar3, stronger effect = lower value 0.996 | S. cerevisiae deletion strains, locus YPR163C, strain tif3, stronger effect = lower value 0.981 | S. cerevisiae deletion strains, locus YPR167C, strain met16, stronger effect = lower value 1.01 | S. cerevisiae deletion strains, strain wtn01, stronger effect = lower value 0.963 | S. cerevisiae strains, strain wild type, stronger effect = lower value 1
